# A549 viability = Nrf2 qHTS screen for inhibitors: counterscreen for cytotoxicity; Potency, µM (top dose mostly 46 µM), without a hit: at the highest dose activity change, negative = cytotoxicity, hits mostly inhibitors; 390,000 tested, 0.16% active; A549 ARE-Fluc cells, CellTiter-Fluor viability, 18-24 h; AID 504648, 2011; also: potency is read from the fitted curve at half-maximal effect; % is scaled to controls: 0 for no effect and ±100 for the full control effect
#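 Cytotoxicity counterscreen: CellTiter-Fluor fluorescence was measured in A549 ARE_Fluc cells after 18-24 h of compound exposure in a concentration series. The subsequent BugLite luminescent read reports ARE-luciferase activity.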
# Nrf2 ARE act = qHTS of Nrf2 Activators; AID 624171, 2012; AREc32 ARE-luciferase reporter (MCF7-derived line), luminescence, 24 h; 410,000 tested, 0.31% active; Potency, µM (highest dose often 46.1 µM), inactives show at the highest dose activation, usual class: activators; also: potency is read from the fitted curve at half-maximal effect; % of control where 0% means no effect; nearly all actives have a fitted effect of over 65% in size
#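 AREc32 cells carrying an ARE-driven firefly luciferase, 1000 cells/well in OPTI-MEM with 5% FBS, dosed after overnight attachment and incubated 24 hr at 37 deg C. Steady-Glo luminescence read after 30 min at RT.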
# ERG-DNA inh = qHTS for Small Molecule Inhibitors of the ERG Ets/DNA interaction | Transcriptional regulator ERG (Homo sapiens), P11308 | fluorescence polarization, His-ERG Ets domain / labelled DNA | Potency, µM (titrated, usually from 76.9 µM), for inactives: top-dose FP activity, negative = inhibition, usual class: inhibitors | 370,000 tested, 0.028% active | AID 624246, 2012; active = well fitted inhibition curve with a large enough effect in the polarisation, with a control signal flat; inconclusive = small, poorly fitted or top-dose-only effect, or effect the other way, or a change in a side signal; inactive = no such curve, though single readings can be large or run the other way; the % refers to the polarisation;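 also: polarization taken with two DNA probes labelled with fluorescein and Texas red; potency is read from the fitted curve at half-maximal effect; % of control where 0% means no effect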
# Target sequence (P11308 whole entry, looked up, the tested form may be a part): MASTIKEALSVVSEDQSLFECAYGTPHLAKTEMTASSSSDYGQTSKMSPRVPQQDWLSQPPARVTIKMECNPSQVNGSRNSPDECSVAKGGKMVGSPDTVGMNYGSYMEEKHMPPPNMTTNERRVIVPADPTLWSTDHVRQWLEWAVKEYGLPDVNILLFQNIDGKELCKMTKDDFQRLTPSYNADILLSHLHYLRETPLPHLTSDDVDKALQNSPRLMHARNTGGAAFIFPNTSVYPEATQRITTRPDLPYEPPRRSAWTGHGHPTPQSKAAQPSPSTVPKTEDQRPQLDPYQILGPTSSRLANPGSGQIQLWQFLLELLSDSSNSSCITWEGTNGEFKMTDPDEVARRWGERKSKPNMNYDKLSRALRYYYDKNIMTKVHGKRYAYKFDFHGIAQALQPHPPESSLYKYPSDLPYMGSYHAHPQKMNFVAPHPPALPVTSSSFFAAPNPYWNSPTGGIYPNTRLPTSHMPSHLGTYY
#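 His-tagged ERG Ets domain (1 uM in the protein solution; 300mM KCl, 50mM Tris-HCl, 1mM EDTA, 1mM DTT, pH 7.5) received compound, then a probe mix of 5 nM fluorescein-DNA and 100nM Texas-615-DNA. Fluorescence polarization was read for both dyes.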
# LDHA inh = qHTS assay for inhibitors of human lactate dehydrogenase | activity change, % (values are at about 110 or 230 µM) | 480,000 tested, 0.15% active | L-lactate dehydrogenase A chain (Homo sapiens), P00338 | purified LDHA, NADH/diaphorase-resazurin fluorescence; stronger effect = lower value; in the data active = activity change below about -30%; inconclusive = mostly about -25% to -30%;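 also: plate controls were DMSO wells for no effect and wells without enzyme for full effect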
#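 Human LDH5 at 2 nM final in Tris HCl pH 7.4 with 0.06 mM NADH and 0.2 mM pyruvate, reacted 5 minutes at room temperature. Remaining NADH coupled via diaphorase/resazurin; resorufin fluorescence read at 0 and 20 minutes, normalized to enzyme-free and DMSO wells.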
# Nrf2 block = Nrf2 qHTS screen for inhibitors; A549 ARE-Fluc reporter, luciferase luminescence, 18-24 h; Potency, µM (titrated, usually from 46 µM), for inactives: top-dose activity change, negative = inhibition, most hits filed as inhibitors; 360,000 tested, 2.1% active; AID 504444, 2011; also: potency is read from the fitted curve at half-maximal effect; % is scaled to controls: 0 for no effect and ±100 for the full control effect; nearly all actives have a fitted effect of over 60% in size
#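 Concentration-response testing used A549 ARE_Fluc cells at 5000 cells/well. Following an 18-24 h compound incubation, viability was read by fluorescence (Ex 405/Em 525) and luciferase output by luminescence.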
# 12-LOX inh = Primary qHTS assay for inhibitors of human arachidonate 12S-lipoxygenase (ALOX12): Round 2; Potency, µM (top dose mostly 108 µM), for the others: at the highest dose activity change, negative = inhibition, actives largely listed as inhibitors; 580,000 tested, 1.1% active; purified 12hLO, xylenol orange hydroperoxide absorbance; also: potency is read from the fitted curve at half-maximal effect; % is scaled to controls: 0 for no effect and ±100 for the full control effect
#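 Hydroperoxide product was detected by ferrous iron/xylenol orange as the 573 to 405 nm absorbance ratio. Arachidonic acid at 40 uM (final) was turned over for 30 min at room temperature by 150 nM human 12hLO, pH 7.0 Hepes buffer, after 15 min compound preincubation.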
# * marks the source's active call; other numbers are inactive results; ? = inconclusive; · = not tested or not shown; [ ] = dose if it differs, or a comment. A selection: hits, their analogues and other compounds. The true share with any hit is near 2.7%. Unless noted, calls follow the shape of the dose curve; as a rule, active = well fitted curve in the direction sought with a large enough effect; inconclusive = small, poorly fitted or top-dose-only effect, or another doubt; inactive = no such curve, though single readings can be large; an effect the other way counts as inactive or inconclusive.
SMILES,A549 viability,Nrf2 ARE act,ERG-DNA inh,LDHA inh,Nrf2 block,12-LOX inh
COc1ccccc1NC(=S)NC(=O)/C=C/c1cccs1,-2%,18%,23%,2,?,35µM*
Cc1nc2ccccc2c2oc(C(=O)Nc3ccc4c(c3)OCCO4)cc12,-29%,1%,15%,-12,23µM*,163%
CCOc1cc(CNCc2ccco2)ccc1O,·,·,·,5,·,?
O=c1[nH]c(/C(Cl)=C/c2cc(Cl)ccc2O)nc2cc(Cl)ccc12,-9%,8.9µM*,-5%,-11,-13%,?
COc1ccc(-c2c(C)nn3c2NC(=O)CCC3=O)cc1S(=O)(=O)Nc1ccccc1F,·,·,·,-4,·,?
Nc1cc(-c2ccc(Br)cc2)nn1Cc1ccccc1,-11%,3%,1%,-1,10µM*,0%
CC(NC(=O)C1CCCC1)c1ccc(Br)cc1 (configuration not stated),17%,3%,17%,-3,26µM*,-8%
O=C(CC1SC(=Nc2ccc(OC(F)F)cc2)N(CCC2=CCCCC2)C1=O)Nc1ccccc1F (configuration not stated),-17%,7%,-5%,-1,21µM*,-24%
COc1ccc(-n2nc(C3CCN(C(=O)c4cccc(OC)c4)CC3)[nH]c2=O)cc1,·,·,·,·,·,1%
O=S(c1ccccc1)C(c1ccccc1)c1ccccc1 (configuration not stated),-1%,-1%,-1%,-6,-4%,32µM*
CCCc1ccc(OC)cc1,·,·,·,·,·,5%[176 µM]
CSc1ccccc1NC(=O)Nc1ccc(Cl)cc1,23%[1.84 µM],5%,7%,-12,7.3µM*,?
COc1ccc(-n2ccn(CC(=O)Nc3ccccc3C)c2=O)cc1,·,·,·,-11,·,-26%
Cc1ccc(NC(=O)CN2CCc3cc4c(cc3C2C)OCCCO4)cc1C (configuration not stated),-15%,0%,-1%,-2,26µM*,-9%
Cc1cccc(C)c1NC(=O)c1cccc2c1-c1ccccc1C2=O,-12%,0%,8%,-6,?,-5%
O=C(CSc1oc(-c2ccco2)nc1S(=O)(=O)c1ccc(Cl)cc1)NCC1CCCO1 (configuration not stated),-5%,-1%,·,0,-25%,7.9µM*
CCCN(CC(=O)Nc1ccccc1OC)C(=O)c1ccc2[nH]c3c(c2c1)CC(C)CC3 (configuration not stated),?,2%,19%,3,23µM*,?
Clc1ccc(N2CCN(/N=C/c3cccnc3)CC2)cc1,-7%,0%,11%,-7,8.2µM*,·
O=C(CN1C(=O)COc2ccc(S(=O)(=O)N3CCOCC3)cc21)N1CCCCC1,·,·,·,9,·,8%
Cc1ccc2nc(C(C)(C)C)c(Cc3ccsc3)n2c1,·,8%,·,7,·,6.3µM*
CCN(C(=S)Nc1cc(S(=O)(=O)N(C)C)ccc1C)c1cccc2ccccc12,·,·,·,105,·,?
O=C(C1CCCCC1)N1CCCC2(CC(c3cccc(C(F)(F)F)c3)=NO2)C1 (configuration not stated),·,·,·,·,·,0%[6.33 µM]
Oc1ccc(-c2nc(-c3ccccc3)c(-c3ccc(Br)cc3)[nH]2)cc1,-7%,-6%,0%,1,-23%,?
COc1ccc(OC)c(/C=C/C(=O)Nc2cccc(S(=O)(=O)N3CCCC3)c2)c1,16%,-1%,18%,-5,13µM*,-6%
CCCn1nc(C(=O)Nc2ccc3nc(N4CCOCC4)sc3c2)ccc1=O,-14%,3%,-4%,4,21µM*,1%
SMILES,A549 viability,Nrf2 ARE act,ERG-DNA inh,LDHA inh,Nrf2 block,12-LOX inh
Cc1ccc(C)c(SCC(=O)OCC(=O)c2ccco2)c1,1%,0%,·,3,8%,40µM*
Cc1cccc(-n2cc[nH]c2=S)c1C,-4%,2%,-13%,-4,15%,50µM*
N#Cc1cccc(CN2CCCc3ccccc32)c1,·,·,·,1,·,?
CCOC(=O)C1Nc2ccc(C)cc2C2C=CCC12 (configuration not stated),-16%,-1%,13%,36,-12%,32µM*
CCN(CC1CCOC1)C(=O)C=C(C)C (configuration not stated),·,·,·,3,·,46%
Cc1ccc(C2(C)NC(=O)N(Cc3coc(-c4cccs4)n3)C2=O)cc1 (configuration not stated),·,·,·,8,·,-17%
CCOc1ccc(-c2[nH]ncc2-c2ccc(Br)cc2)c(O)c1,·,·,·,6,·,28µM*
O=[N+]([O-])c1ccc(NC(=S)NCCc2ccccc2)cc1,?,3%,9%,-1,?,45µM*
Cc1nn(Cc2ccc(Cl)c(Cl)c2)c(C)c1NC(=O)c1cc(CC(C)C)on1,?,3%,-11%,-1,8.2µM*,-21%
Cc1nc(-c2ccc(F)cc2)c(CC(=O)Nc2ccc(C)c(S(=O)(=O)N3CCOCC3)c2)s1,-6%,-1%,?,-1,18µM*,·
N#Cc1ccccc1S(=O)(=O)N1CCN(CC(=O)Nc2ccccc2C(=O)NC2CC2)CC1,1%,0%,-6%,-2,-8%,102%
Cc1ccccc1-c1nc2cc(NC(=O)c3ccco3)ccc2o1,·,·,·,-11,·,?
COc1cc(/C=C2/NC(=O)NC2=O)ccc1OCc1cccc(F)c1,·,·,·,-1,·,?
CN1CCN(C(C(=O)O)c2cn(CC(=O)O)c3cc(Br)ccc23)CC1 (configuration not stated),·,·,·,-4,·,?
O=C(CSc1ccc(-c2ccco2)nn1)c1ccc(F)cc1,-5%,27%,-5%,6,25%,28µM*
COc1cccc(C(=O)Nc2ccc3c(c2)CCCN3C(=O)c2cccs2)c1OC,-11%,4%,-1%,1,21µM*,26%
Cc1ccc(NC(=S)NCCC(c2ccccc2)c2ccccc2)cc1,·,·,·,10,·,?
CSc1nsc(SC)c1C(=O)Nc1ccc(C(C)(C)C)cc1,6%,11µM*,-10%,-1,?,78%
Cc1cc(-c2ccc3c(c2)OCCCO3)nc2ccccc12,·,·,·,0,·,?
